Assay outcomes deposited in PubChem by Sanford-Burnham Center for Chemical Genomics.
Rows were chosen to be rich in hits. Some 2.7% of all compounds tested hit in one or more screens of this group.
aDG glyco act: activators of alpha-DG glycosylation, primary screen, uHTS, Pro5-aDG cells, AlphaScreen. activation, % at 10 µM. actives 0.22% (n = 360,000). AID 624168, 2012. alpha-DG glycosylation AlphaScreen (IIH6); 0% Pro5, 100% B10-LARGE cell signal;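 active = activation of at least 8% versus controls, or a plate z-score of at least 8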;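 note: Pro5 are CHO cells carrying HIG-tagged alpha-DG that lacks glycosylation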
MPTP inh: mitochondrial permeability transition pore inhibitors, primary screen, biochemical, isolated mouse mitochondria, absorbance. Ca2+ swelling absorbance, 30 min. inhibition, % at 10 µM. actives 1.4% (n = 360,000). AID 602449, 2012;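 active = inhibition of 50% or more, scaled per plate between neutral and stimulator controls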
TAG inh: inhibitors of triacylglycerol accumulation, primary screen, cell-based, uHTS, fluorescence, H9c2 | H9c2 cells, Nile Red lipid (TAG) fluorescence; cells loaded with 200 µM oleic acid | inhibition, % at 12.5 µM | actives 0.66% (n = 230,000) | AID 651582, 2012;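 active = pattern-corrected inhibition of lipid staining of at least 50% with the nuclear-stain viability signal not falling by more than 50%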
NadD block: inhibitors of S. aureus NadD, primary screen, biochemical, colorimetric, uHTS | purified NadD enzyme, colorimetric absorbance read-out | AID 602399, 2012 | inhibition, % at 20 µM | Nicotinate-nucleotide adenylyltransferase NadD (Staphylococcus aureus N315) | actives 0.78% (n = 360,000); in the data active = inhibition above about 26%
MPTP counter: fluorescence retest of MPTP screen hits in isolated mitochondria, single concentration. membrane potential, Rhodamine 123 fluorescence. actives 78% (n = 5,000). inhibition, % at 10 µM. shares compounds with MPTP inh; in the data active = inhibition above about 22%
MPTP abs DR: mitochondrial permeability transition pore inhibitors, dose response, biochemical, absorbance, uHTS hits; shares compounds with MPTP inh; isolated mitochondria swelling; IC50, µM; actives 58% (n = 780); in the data active = IC50 below about 20 µM
MPTP counter DR: fluorescent counter-screen in isolated mitochondria, dose response, counter-screen for MPTP inhibitor project, biochemical, fluorescence, uHTS hits; shares compounds with MPTP inh; isolated mitochondria counterscreen, fluorescence read-out; actives 49% (n = 780); IC50, µM; in the data active = IC50 below about 80 µM
Large screens that a line does not name were inactive (follow-up assays come after a bar, where shown).

COc1ccccc1Cn1c(C)nc2ccccc21	none
CCCCNC(=S)NCC(c1ccccc1)c1c[nH]c2ccccc12 (configuration not stated)	none (no result: TAG inh)
CC1(C(=O)NS(=O)(=O)Cc2cccc(Cl)c2)CCN1C(=O)c1cccc(F)c1 (configuration not stated)	none
COc1ccc(-c2nc(-c3ccc4c(c3)OCO4)[nH]c2-c2ccc(OC)cc2)cc1	MPTP inh 69.4 (no result: TAG inh) | MPTP counter 69.2
Cc1cc(C(=O)COc2ccccc2C(N)=O)c(C)n1CC1CCCO1 (configuration not stated)	MPTP inh 93 | MPTP counter 80
COc1cc(NC(=O)c2ccc(N)nc2)cc(C(=O)Nc2cccc(C(F)(F)F)c2)c1	none
O=C(NCCC1=CCCCC1)C(=O)NCc1ccccc1	none
Cc1cccc(C)c1OCC(O)CN1CCC(CN2C(=O)c3cccc4cccc(c34)C2=O)CC1 (configuration not stated)	MPTP inh 62 | MPTP counter inactive
Cc1ccc(-c2noc(CCC(=O)NCCCN3CCN(c4ccc(F)cc4)CC3)n2)cc1	MPTP inh 93 (no result: TAG inh) | MPTP counter inactive | MPTP abs DR 7 | MPTP counter DR 28
CCOC(=O)C1=C(CC)Nc2ccccc2N/C1=N\S(=O)(=O)c1ccc2ccccc2c1	none
C=CC[n+]1c(-c2ccc(C)cc2)csc1Nc1c(C)n(C)n(-c2ccccc2)c1=O	none
O=C(Cc1ccc(Cl)cc1)Nc1ccc(-c2cc3ccccc3oc2=O)c(Cl)c1	MPTP inh 64 (no result: TAG inh) | MPTP counter 71
C=CCN1C(=O)/C(=C/c2ccc(OC(C)=O)c(OCC)c2[N+](=O)[O-])SC1=S	MPTP inh 102 | MPTP counter 65
O=C(c1cc(S(=O)(=O)N2CCN(c3ccccc3)CC2)ccc1Cl)N1CCCC(C(F)(F)F)C1 (configuration not stated)	none
O=C(NCc1cccc(Cl)c1)c1cccc2c(-c3cccnc3)coc12	none
CCCCc1ccc(-n2nnnc2SCC(=O)Nc2cc(OC)c([N+](=O)[O-])cc2C)cc1	MPTP inh 63.6 (no result: TAG inh) | MPTP counter 53.5
Cc1cccc(NC(=O)CCNC(=O)c2ccc(Br)cc2)c1	none (no result: TAG inh)
OC(c1cc(C(F)(F)F)nc2c(C(F)(F)F)cccc12)C1CCCCN1 (configuration not stated)	MPTP inh 91.9 | MPTP counter inactive
COc1ccccc1N(C)S(=O)(=O)c1ccc(C(=O)Nc2cc(F)ccc2C)cc1	none
Cc1ccccc1Cn1nnc(-c2ccc(F)cc2)n1	none (no result: TAG inh)
COCCCNCCCCOc1ccc(Br)cc1C	MPTP inh 63.3 (no result: TAG inh) | MPTP counter inactive | MPTP abs DR 8.65 | MPTP counter DR inactive
CCOC(=O)CC1C(=O)NCCN1C(=S)NC(=O)c1ccc(C)c(Br)c1 (configuration not stated)	none
Cc1cc(C)cc(NC(=S)N2CCN(c3ncc(C(F)(F)F)cc3Cl)CC2)c1	none
CCN(C(=O)CSc1nnc(-c2cccc(F)c2)n1N)c1c(N)n(Cc2ccccc2)c(=O)[nH]c1=O	none
COc1ccccc1C(=O)NC(=S)NNC(=O)c1sc2ccccc2c1Cl	MPTP inh 95.1 | MPTP counter inactive
Cc1cccc(NS(=O)(=O)c2ccc(C3CCCCC3)cc2)c1	MPTP inh 90.2 | MPTP counter 92.8
Cc1ccc(-c2nsc(SCC(=O)Nc3ccc4c(c3)OCO4)n2)cc1	MPTP inh 96 (no result: TAG inh) | MPTP counter 89
CC(=O)COc1ccc2c3c(c(=O)oc2c1C)CCCCC3	none (no result: TAG inh)
CN(C)Cc1c(C(=O)N/N=C/c2cccc(OCc3ccccc3)c2)nnn1-c1nonc1N	MPTP inh 65 (no result: TAG inh) | MPTP counter 80
Cc1ccccc1OCCC(=O)Nc1cccc(S(=O)(=O)Nc2ccccc2Cl)c1	MPTP inh 77 (no result: TAG inh) | MPTP counter 75
O=C(CN1CCN(C(=O)CNC(=O)c2ccc(N3CCCC3=O)cc2)CC1)Nc1cccc(F)c1	none
Cc1ccc(NC(=O)Cn2c(/C=C/c3ccccc3)nc3ccccc32)cc1C	MPTP inh 63.1 | MPTP counter 60.2
Cc1csc2c(N3CCN(C(=O)c4ccc(C(C)(C)C)cc4)CC3)ncnc12	MPTP inh 96 | MPTP counter 83
COc1ccc(NC(=O)CNc2cccc(C#N)c2)cc1Cl	none
COc1cc2c(cc1OC)-c1cc3ccc(OC)c(OC)c3c[n+]1CC2	none
Cc1csc2c(N3CCN(C(=O)Nc4ccc(Cl)c(Cl)c4)CC3)ncnc12	MPTP inh 88 | MPTP counter 80
O=C(Cc1ccc(Cl)cc1Cl)Nc1cccc(S(=O)(=O)Nc2ccccc2F)c1	MPTP inh 65 (no result: TAG inh) | MPTP counter 58
CN(C)CC(=O)N[C@@H]1CC[C@@H](CCNS(=O)(=O)c2ccccc2)O[C@@H]1CO	none (no result: TAG inh, NadD block)
CCOC(=O)C1(Cc2cccc(OC)c2)CCN(Cc2ccc(C)s2)CC1	MPTP inh 97 | MPTP counter 85
N#CC1=C(SCC(=O)NC23CC4CC(CC(C4)C2)C3)NC(=O)C(C#N)C12CCCCC2 (configuration not stated)	MPTP inh 80 (no result: TAG inh) | MPTP counter 87
Cc1cc(C(=O)NC2CCCc3c2cnn3-c2ccc(C(C)(C)C)cc2)nn1C (configuration not stated)	MPTP inh 88.6 | MPTP counter 104.8
COc1ccc(-c2noc(CCC(=O)NCCCN3CCN(c4ccccc4F)CC3)n2)cc1	MPTP inh 55 (no result: TAG inh) | MPTP counter inactive | MPTP abs DR 8.8 | MPTP counter DR 20
CN(C)S(=O)(=O)c1ccc(Nc2nc(C3CC3)nc3c2nnn3Cc2ccccc2Cl)cc1	MPTP inh 62 (no result: TAG inh) | MPTP counter 29
CCCc1c(C(=O)N/N=C(\C)c2ccccn2)nnn1-c1nonc1N	none
O=C(NCc1cccs1)c1cc(-c2ccccc2)nc2ccccc12	none (no result: TAG inh)
CC(=O)NC(NC(=S)Nc1ccc(N=Nc2ccccc2)cc1)C(Cl)(Cl)Cl (configuration not stated)	MPTP inh 94.1 | MPTP counter 61.6
N#CC(Cc1cccs1)c1nc2ccccc2[nH]1 (configuration not stated)	none
COC(=O)[C@@]12C[C@@H](CC(=O)N3CCSCC3)C(=O)N(Cc3ccc4c(c3)OCO4)C1=CCC(C)(C)C2	none (no result: TAG inh, NadD block)
O=C(CC1NCCc2ccccc21)Nc1ccc(Cl)cc1 (configuration not stated)	MPTP inh 61.1 | MPTP counter inactive | MPTP abs DR 9.11 | MPTP counter DR inactive
CN(C)CCCNC(=S)NCC(c1ccc(Cl)cc1Cl)c1c[nH]c2ccccc12 (configuration not stated)	MPTP inh 77 (no result: TAG inh) | MPTP counter inactive
